The list is not random: actives were taken first. Their share in the collection is about 0.92%.
TDP1 inh – blocks human tyrosyl-DNA phosphodiesterase 1; hit rate 0.28% among 350,000; Potency, µM (doses to about 130 µM), usual class: inhibitors; recombinant TDP1, AlphaScreen DNA substrate cleavage; further: nearly all actives have a fitted effect of over 40% in size
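E. coli-derived human Tdp1, 1 nM final. Cpd preinc 15 min RT; substrate 15 nM final, 5 min RT; AS bead mix 10 ug/ml final, 10 min RT. Signal loss = tyrosine-FITC cleavage. No-enzyme wells = max signal.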
BLM inh – blocks DNA unwinding by human BLM helicase; recombinant BLM DNA unwinding, fluorescence dequenching; hit rate 0.2% among 350,000; P54132; Potency, µM (titrated, usually from 56.1 µM), actives largely listed as inhibitors; AID 2528; further: nearly all actives have a fitted effect of over 35% in size
RECQ1 inh-1 – RECQ1 (human) helicase inhibition. RECQ1 DNA unwinding, red fluorescence kinetic read. hit rate 0.54% among 240,000. Potency, µM (titrated, usually from 57.3 µM), actives largely listed as inhibitors. P46063; further: nearly all actives have a fitted effect of over 30% in size
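50 nM RECQ1T1 preincubated 15 min with compound in Tris pH 8.0 buffer with MgCl2, DTT, Tween-20 and 2.5 ug/ml poly(dI-dC); started with 200 nM TAMRA/BHQ-2 forked duplex and 2 mM ATP. Unwinding read as fluorescence (525/598 nm), two reads 2 h apart.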
FEN1 inh – inhibitors of human flap endonuclease 1; Recombinant FEN1 flap cleavage, fluorescence, 15 min; Potency, µM (highest dose often 114 µM), usual class: inhibitors; hit rate 0.35% among 390,000; AID 588795; further: nearly all actives have a fitted effect of over 65% in size
Target sequence (P39748 whole entry, looked up): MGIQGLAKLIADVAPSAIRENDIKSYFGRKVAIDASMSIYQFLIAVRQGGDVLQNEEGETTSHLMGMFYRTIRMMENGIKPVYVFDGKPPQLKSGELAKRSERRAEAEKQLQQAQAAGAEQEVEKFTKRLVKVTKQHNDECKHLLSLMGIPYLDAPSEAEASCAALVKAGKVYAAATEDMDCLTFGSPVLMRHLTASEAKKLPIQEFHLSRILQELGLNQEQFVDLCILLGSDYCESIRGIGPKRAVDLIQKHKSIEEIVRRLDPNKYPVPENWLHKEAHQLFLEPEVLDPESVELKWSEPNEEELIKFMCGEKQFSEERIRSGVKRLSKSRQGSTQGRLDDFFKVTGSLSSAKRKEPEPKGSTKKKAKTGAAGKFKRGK
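Reaction started by adding substrate (50 nM final) to 10 nM enzyme after 15 min room-temperature compound preincubation. Reads at 0 and 15 min, with data normalized and fitted to a four-parameter Hill equation.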
APEX1 inh – APE1 (human) endonuclease inhibition | Potency, µM (series often up to 65.8 µM), most hits filed as inhibitors | hit rate 0.35% among 350,000 | recombinant APE1, TAMRA/BHQ-2 abasic DNA cleavage fluorescence | P27695 | AID 2517; further: nearly all actives have a fitted effect of over 55% in size
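Readout is kinetic fluorescence (ex 525, em 598 nm) from cleavage of 50 nM TAMRA/BHQ-2 THF abasic duplex by 0.75 nM APE1, compound added 15 min beforehand at RT.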
RECQ1 inh conf – confirmation of human RECQ1 helicase inhibitors; shares compounds with RECQ1 inh-1; RECQ1 helicase DNA unwinding, fluorescence; Potency, µM (highest dose often 229 µM), actives largely listed as inhibitors; hit rate 28% among 610; AID 2708; further: nearly all actives have a fitted effect of over 45% in size
ADP FP counter – displaces ADP in a fluorescence polarization counter-screen for RECQ1 hits; shares compounds with RECQ1 inh-1; hit rate 27% among 530; Potency, µM (highest dose often 228 µM), most hits filed as inhibitors; ADP fluorescence polarization displacement counterscreen; AID 2711; further: nearly all actives have a fitted effect of over 45% in size
RECQ1 inh-2 – confirmation of human RECQ1 helicase inhibitors; shares compounds with RECQ1 inh-1; recombinant RECQ1 DNA unwinding, red fluorescence; Potency, µM (highest dose often 119 µM), actives largely listed as inhibitors; hit rate 15% among 1,100; AID 504841; further: nearly all actives have a fitted effect of over 50% in size
Each line names hits and unclear results; the compound was inactive in the other large screens (follow-up assays come after a bar, where shown). The call rests on the fitted dose curve; in most records, active means well fitted curve in the direction sought with a large enough effect; inconclusive means small, poorly fitted or top-dose-only effect, or another doubt; inactive means no such curve, though single readings can be large; an effect the other way counts as inactive or inconclusive.

O=C(O)CCCC(=O)N1CCc2cc(S(=O)(=O)NCc3ccc(F)cc3)ccc21	none | RECQ1 inh conf inactive | ADP FP counter inactive
COC(=O)[C@@]1(Cc2ccccc2)[C@H]2c3cc(C(=O)N(C)C)n(CCF)c3C[C@H]2CN1C(=O)c1ccccc1	none (no result: FEN1 inh)
Cc1ccc(-c2csc(NC(=O)C3=NN(c4ccccc4)C(=O)CC3)n2)cc1	RECQ1 inh-1 inconclusive | RECQ1 inh-2 inactive
NS(=O)(=O)c1ccc(CCNC(=O)CSc2nc3ccsc3c(=O)n2CCCCCC(=O)O)cc1	none | RECQ1 inh conf inactive | ADP FP counter inactive
COc1ccccc1C(=O)Nc1ccc(-c2nnc(SCC(=O)O)n2C)cc1	none | RECQ1 inh conf inactive | ADP FP counter inactive
Cc1ccc(C(=O)N/N=C/c2ccc(-c3ccccc3[N+](=O)[O-])o2)cn1	none
Nc1[nH]c(=O)nc2nnsc12	none (no result: TDP1 inh, BLM inh, RECQ1 inh-1, APEX1 inh)
COc1ccccc1-c1nn2c(-c3ccco3)nnc2s1	none (no result: TDP1 inh)
CC(=O)NC1C(=O)N(CCN2CCOCC2)c2ccc(Br)cc21 (configuration not stated)	FEN1 inh inconclusive, APEX1 inh inconclusive (no result: TDP1 inh, RECQ1 inh-1)
C/C(=N\O)c1ccc2c(c1)CC(C)O2 (configuration not stated)	none
Cn1cc(-c2nc3cnc(N4CCNCC4)nc3n(C3CC3)c2=O)c2ccccc21	APEX1 inh inconclusive (no result: TDP1 inh, FEN1 inh)
O=C(O)CC/C(=C\c1ccc(Cl)c([N+](=O)[O-])c1)c1nc2ccccc2s1	none
CC1(C)Cc2c(sc3c2c(=N)n(Cc2ccco2)c(=O)n3Cc2ccccc2)CO1	none
Cc1ccc(OCC(O)CNS(=O)(=O)c2ccccc2C(=O)O)cc1 (configuration not stated)	none | RECQ1 inh conf inactive | ADP FP counter inactive
CCOC(=O)C1(CCc2ccccc2)CCN(C(=O)C2CCCO2)CC1 (configuration not stated)	RECQ1 inh-1 inconclusive (no result: TDP1 inh) | RECQ1 inh-2 inactive
COc1ccc(-c2cc(=O)c3cc(O)ccc3o2)cc1	RECQ1 inh-1 inconclusive | RECQ1 inh-2 inactive
c1coc(-c2nnc3sc(Cc4cccs4)nn23)c1	RECQ1 inh-1 inconclusive, FEN1 inh 56µM, APEX1 inh 25µM (no result: TDP1 inh) | RECQ1 inh-2 inconclusive
Cc1nn2c(=O)cc(COC(=O)c3cccs3)nc2s1	none (no result: RECQ1 inh-1, APEX1 inh)
O=C1c2ccccc2C(=O)c2c1cccc2N(CCO)CCO	none (no result: TDP1 inh, RECQ1 inh-1)
CCN1C(=O)/C(=C\c2ccc(-c3cccc(C(=O)OC)c3)o2)SC1=Nc1ccc(C(=O)O)cc1	APEX1 inh inconclusive (no result: TDP1 inh, RECQ1 inh-1, FEN1 inh)
O=C(O)C/C(=C\c1ccc(N2CCOCC2)c([N+](=O)[O-])c1)c1nc2ccccc2s1	none | RECQ1 inh conf 112µM | ADP FP counter inconclusive
CCc1cc2c(=O)c(-c3nc4ccccc4[nH]3)coc2c(CN2CCCCC2C)c1O (configuration not stated)	RECQ1 inh-1 inconclusive
COc1ccc(CN(Cc2ccccc2)S(=O)(=O)c2ccccc2)cc1COc1ccc(NC(C)=O)cc1	none (no result: BLM inh, RECQ1 inh-1, FEN1 inh, APEX1 inh)
Cc1nc2cnc(N3CCOCC3)nc2n(Cc2ccc(F)cc2)c1=O	RECQ1 inh-1 0.63µM (no result: TDP1 inh, FEN1 inh) | RECQ1 inh-2 inactive

Compound activity (PubChem)
